{"source": "the supplement of paper PMC10849652", "note": "About 7,900 targets were measured; listed, in parts, are those with a hit and a random draw of the rest. About 0.6% of all pairs of compound and target were hits.", "data": [{"compound": "CON(C)C(=O)N1N=C(c2cc(F)ccc2F)S[C@@]1(CCCN)c1ccccc1 [filanesib]", "experiment": "log2 fold change, soluble protein after heating vs DMSO (PISA); higher = thermal stabilisation; K562 cells, 10 uM, 30 min; active = over 0.2 and 3.5 SD of the protein, either way, in both replicates (recomputed)", "method_in_brief": "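K562 cells at 2×10^6 cells/mL were given 10 μM compound for 30 min. Aliquots then went through 3 min of heating across 48°C-58°C, were pooled, and were extracted in PBS with 0.5% NP-40 at 4°C, and the supernatant after 21,000xg for 90 min was quantified by TMTpro 16plex LC-MS/MS with channel sums equalised. Thermal stability relative to control samples, from duplicates, is given as log2 fold change.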", "values": [{"target": "SLC44A2 isoform 2 (UniProt Q8IWA5)", "log2 fold change": "0.048 (inactive)"}, {"target": "STK38L (UniProt Q9Y2H1)", "log2 fold change": "-0.009 (inactive)"}, {"target": "SLC35F6 (UniProt Q8N357)", "log2 fold change": "-0.001 (inactive)"}, {"target": "SLC27A1 (UniProt Q6PCB7)", "log2 fold change": "0.118 (inactive)"}, {"target": "SRSF6 (UniProt Q13247)", "log2 fold change": "0.218 (inactive)"}, {"target": "TATDN2 (UniProt Q93075)", "sequence (Q93075 whole entry, looked up)": "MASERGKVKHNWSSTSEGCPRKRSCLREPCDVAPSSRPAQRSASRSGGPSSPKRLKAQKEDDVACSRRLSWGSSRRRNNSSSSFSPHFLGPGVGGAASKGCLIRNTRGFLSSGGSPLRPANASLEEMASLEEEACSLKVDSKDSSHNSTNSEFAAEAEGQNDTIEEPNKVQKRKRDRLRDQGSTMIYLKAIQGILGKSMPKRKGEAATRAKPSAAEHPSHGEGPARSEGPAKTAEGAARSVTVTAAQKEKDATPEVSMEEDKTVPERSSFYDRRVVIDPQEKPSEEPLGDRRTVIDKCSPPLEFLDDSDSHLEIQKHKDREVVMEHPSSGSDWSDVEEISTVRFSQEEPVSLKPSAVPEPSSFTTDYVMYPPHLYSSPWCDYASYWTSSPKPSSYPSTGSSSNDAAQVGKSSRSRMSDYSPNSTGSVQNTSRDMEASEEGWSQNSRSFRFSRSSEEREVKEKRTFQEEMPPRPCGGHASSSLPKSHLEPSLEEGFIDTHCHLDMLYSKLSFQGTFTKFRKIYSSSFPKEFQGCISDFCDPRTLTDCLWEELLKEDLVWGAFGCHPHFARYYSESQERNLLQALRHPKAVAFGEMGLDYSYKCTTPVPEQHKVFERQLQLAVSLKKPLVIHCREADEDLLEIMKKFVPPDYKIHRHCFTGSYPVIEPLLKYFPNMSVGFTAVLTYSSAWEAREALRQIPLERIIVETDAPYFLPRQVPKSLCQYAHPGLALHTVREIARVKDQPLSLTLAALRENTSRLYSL", "log2 fold change": "0.002 (inactive)"}, {"target": "TENT5C (UniProt Q5VWP2)", "log2 fold change": "0.049 (inactive)"}, {"target": "TMBIM1 (UniProt Q969X1)", "log2 fold change": "-0.161 (inactive)"}, {"target": "SNRNP40 (UniProt Q96DI7)", "sequence (Q96DI7 whole entry, looked up)": "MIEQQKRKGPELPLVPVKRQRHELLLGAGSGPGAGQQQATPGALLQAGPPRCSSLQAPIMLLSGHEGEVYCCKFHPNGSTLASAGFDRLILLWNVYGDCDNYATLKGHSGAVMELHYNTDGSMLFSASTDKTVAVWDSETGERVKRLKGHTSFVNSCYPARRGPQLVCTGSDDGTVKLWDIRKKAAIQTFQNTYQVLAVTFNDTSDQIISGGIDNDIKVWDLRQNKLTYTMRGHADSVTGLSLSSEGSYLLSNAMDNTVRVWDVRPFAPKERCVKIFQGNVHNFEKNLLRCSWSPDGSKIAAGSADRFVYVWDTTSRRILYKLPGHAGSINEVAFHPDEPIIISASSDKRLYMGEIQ", "log2 fold change": "0.08 (inactive)"}, {"target": "SPART (UniProt Q8N0X7)", "log2 fold change": "0.011 (inactive)"}, {"target": "SRSF4 (UniProt Q08170)", "log2 fold change": "0.234 (inactive)"}, {"target": "SMDT1 (UniProt Q9H4I9)", "log2 fold change": "-0.39 (active)"}, {"target": "SNX1 (UniProt Q13596)", "log2 fold change": "-0.182 (inactive)"}, {"target": "THADA (UniProt Q6YHU6)", "sequence (Q6YHU6 whole entry, looked up)": "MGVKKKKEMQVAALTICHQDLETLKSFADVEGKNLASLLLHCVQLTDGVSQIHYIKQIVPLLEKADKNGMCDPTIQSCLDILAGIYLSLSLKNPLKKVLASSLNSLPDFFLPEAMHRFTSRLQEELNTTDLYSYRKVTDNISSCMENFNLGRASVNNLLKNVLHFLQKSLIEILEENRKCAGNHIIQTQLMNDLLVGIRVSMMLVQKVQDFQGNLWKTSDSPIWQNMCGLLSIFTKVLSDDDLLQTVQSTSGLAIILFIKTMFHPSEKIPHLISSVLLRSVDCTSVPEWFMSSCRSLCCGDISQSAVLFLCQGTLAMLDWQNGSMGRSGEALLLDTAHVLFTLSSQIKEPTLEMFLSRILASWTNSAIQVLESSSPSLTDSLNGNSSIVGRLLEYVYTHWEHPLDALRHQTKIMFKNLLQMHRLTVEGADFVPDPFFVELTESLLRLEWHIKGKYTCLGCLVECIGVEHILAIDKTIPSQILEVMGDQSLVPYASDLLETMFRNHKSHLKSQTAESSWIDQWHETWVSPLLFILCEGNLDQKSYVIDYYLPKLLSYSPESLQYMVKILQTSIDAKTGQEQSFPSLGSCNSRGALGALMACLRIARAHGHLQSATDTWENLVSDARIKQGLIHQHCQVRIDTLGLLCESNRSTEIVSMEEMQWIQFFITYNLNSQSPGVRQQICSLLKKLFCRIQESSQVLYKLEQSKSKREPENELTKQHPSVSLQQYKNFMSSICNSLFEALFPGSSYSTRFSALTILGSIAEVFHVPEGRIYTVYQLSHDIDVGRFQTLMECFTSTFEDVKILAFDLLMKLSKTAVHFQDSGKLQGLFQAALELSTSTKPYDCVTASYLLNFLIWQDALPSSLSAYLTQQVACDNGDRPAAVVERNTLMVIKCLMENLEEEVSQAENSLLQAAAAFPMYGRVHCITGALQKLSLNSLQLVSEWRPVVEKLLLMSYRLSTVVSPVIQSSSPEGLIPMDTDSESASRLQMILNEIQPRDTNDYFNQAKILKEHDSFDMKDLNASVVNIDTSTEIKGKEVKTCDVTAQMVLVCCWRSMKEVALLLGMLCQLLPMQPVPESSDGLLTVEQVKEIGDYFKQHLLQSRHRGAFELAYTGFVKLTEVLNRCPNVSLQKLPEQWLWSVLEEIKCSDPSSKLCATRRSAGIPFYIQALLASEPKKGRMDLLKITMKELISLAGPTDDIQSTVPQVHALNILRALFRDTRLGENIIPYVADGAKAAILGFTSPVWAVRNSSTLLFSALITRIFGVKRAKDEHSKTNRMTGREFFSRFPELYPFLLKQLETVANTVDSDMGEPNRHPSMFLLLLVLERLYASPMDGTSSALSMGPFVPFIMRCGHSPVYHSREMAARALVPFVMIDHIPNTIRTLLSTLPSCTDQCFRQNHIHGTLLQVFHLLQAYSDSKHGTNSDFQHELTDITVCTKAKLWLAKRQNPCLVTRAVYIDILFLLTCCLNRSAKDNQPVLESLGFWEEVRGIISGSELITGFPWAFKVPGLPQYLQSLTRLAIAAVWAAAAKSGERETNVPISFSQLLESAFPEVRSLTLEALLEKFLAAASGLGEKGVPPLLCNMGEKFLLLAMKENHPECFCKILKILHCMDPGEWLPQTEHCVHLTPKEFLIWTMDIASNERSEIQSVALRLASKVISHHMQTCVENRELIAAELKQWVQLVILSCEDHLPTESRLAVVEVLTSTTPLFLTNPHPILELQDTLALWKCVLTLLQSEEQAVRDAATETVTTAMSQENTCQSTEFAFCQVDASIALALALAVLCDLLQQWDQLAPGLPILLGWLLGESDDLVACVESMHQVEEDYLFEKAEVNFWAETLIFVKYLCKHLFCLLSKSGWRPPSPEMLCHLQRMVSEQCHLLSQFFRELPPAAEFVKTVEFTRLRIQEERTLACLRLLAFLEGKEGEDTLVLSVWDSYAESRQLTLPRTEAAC", "log2 fold change": "-0.18 (inactive)"}, {"target": "SMARCB1 (UniProt Q12824)", "log2 fold change": "0.026 (inactive)"}, {"target": "TACC2 (UniProt O95359)", "log2 fold change": "-0.107 (inactive)"}, {"target": "SRFBP1 (UniProt Q8NEF9)", "sequence (Q8NEF9 whole entry, looked up)": "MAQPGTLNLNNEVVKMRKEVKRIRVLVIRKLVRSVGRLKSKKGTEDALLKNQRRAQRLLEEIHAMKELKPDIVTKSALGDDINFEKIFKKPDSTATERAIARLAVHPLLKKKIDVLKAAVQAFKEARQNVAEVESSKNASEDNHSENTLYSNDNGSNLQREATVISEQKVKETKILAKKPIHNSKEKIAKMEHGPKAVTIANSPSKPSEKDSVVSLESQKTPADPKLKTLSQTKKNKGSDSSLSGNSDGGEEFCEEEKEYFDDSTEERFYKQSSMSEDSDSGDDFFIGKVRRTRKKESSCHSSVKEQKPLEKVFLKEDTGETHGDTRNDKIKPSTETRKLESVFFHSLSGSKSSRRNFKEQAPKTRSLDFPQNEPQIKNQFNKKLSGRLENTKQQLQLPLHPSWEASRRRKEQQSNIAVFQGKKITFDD", "log2 fold change": "0.193 (inactive)"}, {"target": "SYNE1 (UniProt Q8NF91)", "log2 fold change": "-0.079 (inactive)"}, {"target": "STARD3 (UniProt Q14849)", "sequence (Q14849 whole entry, looked up)": "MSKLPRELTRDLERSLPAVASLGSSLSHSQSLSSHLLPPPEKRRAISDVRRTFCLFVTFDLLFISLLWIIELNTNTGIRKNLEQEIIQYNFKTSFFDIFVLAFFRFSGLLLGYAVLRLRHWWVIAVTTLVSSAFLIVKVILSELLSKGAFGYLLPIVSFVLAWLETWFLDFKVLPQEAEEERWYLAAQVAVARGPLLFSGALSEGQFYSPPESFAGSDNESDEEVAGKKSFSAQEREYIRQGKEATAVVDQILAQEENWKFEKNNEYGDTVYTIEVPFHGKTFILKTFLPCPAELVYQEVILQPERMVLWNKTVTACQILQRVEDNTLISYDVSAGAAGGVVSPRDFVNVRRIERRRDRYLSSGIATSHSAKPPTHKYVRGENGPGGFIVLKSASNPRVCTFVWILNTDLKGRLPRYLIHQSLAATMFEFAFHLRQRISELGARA", "log2 fold change": "-0.147 (inactive)"}, {"target": "SNX15 (UniProt Q9NRS6)", "log2 fold change": "0.151 (inactive)"}, {"target": "SRCAP (UniProt Q6ZRS2)", "log2 fold change": "0.097 (inactive)"}, {"target": "THYN1 (UniProt Q9P016)", "log2 fold change": "-0.009 (inactive)"}, {"target": "SURF2 (UniProt Q15527)", "log2 fold change": "0.014 (inactive)"}, {"target": "TANGO6 (UniProt Q9C0B7)", "log2 fold change": "0.04 (inactive)"}, {"target": "SPCS2 (UniProt Q15005)", "sequence (Q15005 whole entry, looked up)": "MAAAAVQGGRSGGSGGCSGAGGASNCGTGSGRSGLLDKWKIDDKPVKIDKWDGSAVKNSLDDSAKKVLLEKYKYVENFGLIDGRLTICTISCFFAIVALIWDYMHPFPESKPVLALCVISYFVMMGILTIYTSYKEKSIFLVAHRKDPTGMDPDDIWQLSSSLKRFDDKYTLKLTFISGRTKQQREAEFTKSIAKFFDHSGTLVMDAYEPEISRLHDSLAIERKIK", "log2 fold change": "-0.061 (inactive)"}, {"target": "STAM2 (UniProt O75886)", "log2 fold change": "0.059 (inactive)"}, {"target": "SP100 isoform 4 (UniProt P23497)", "log2 fold change": "0 (inactive)"}, {"target": "TM7SF3 (UniProt Q9NS93)", "log2 fold change": "-0.218 (inactive)"}, {"target": "TIMM10B (UniProt Q9Y5J6)", "sequence (Q9Y5J6 whole entry, looked up)": "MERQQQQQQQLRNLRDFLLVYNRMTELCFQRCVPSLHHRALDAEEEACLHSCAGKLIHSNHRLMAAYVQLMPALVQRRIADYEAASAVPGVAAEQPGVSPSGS", "log2 fold change": "-0.068 (inactive)"}, {"target": "TLK1 (UniProt Q9UKI8)", "sequence (Q9UKI8 whole entry, looked up)": "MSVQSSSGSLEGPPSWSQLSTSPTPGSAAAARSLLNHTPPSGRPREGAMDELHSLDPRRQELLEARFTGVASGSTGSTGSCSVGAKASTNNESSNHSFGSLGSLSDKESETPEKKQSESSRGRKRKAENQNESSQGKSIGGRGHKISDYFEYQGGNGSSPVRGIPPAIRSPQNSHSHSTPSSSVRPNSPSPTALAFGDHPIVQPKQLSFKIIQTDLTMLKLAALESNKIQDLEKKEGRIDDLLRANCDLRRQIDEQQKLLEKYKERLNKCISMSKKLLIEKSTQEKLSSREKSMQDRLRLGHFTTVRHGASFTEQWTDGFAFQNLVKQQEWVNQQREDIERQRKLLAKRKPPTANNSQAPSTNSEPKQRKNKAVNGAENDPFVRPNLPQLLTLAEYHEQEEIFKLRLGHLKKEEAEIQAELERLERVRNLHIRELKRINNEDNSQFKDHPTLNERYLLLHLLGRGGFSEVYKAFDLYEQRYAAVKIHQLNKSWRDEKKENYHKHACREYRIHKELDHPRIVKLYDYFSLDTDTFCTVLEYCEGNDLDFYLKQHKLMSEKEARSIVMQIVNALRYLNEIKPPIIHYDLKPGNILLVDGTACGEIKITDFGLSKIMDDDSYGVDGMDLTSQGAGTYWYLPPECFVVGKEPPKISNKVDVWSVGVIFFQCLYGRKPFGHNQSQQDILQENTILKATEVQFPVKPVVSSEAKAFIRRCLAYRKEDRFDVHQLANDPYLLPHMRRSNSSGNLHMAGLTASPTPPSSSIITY", "log2 fold change": "-0.021 (inactive)"}, {"target": "SLC30A7 (UniProt Q8NEW0)", "log2 fold change": "-0.086 (inactive)"}, {"target": "TAF6L (UniProt Q9Y6J9)", "log2 fold change": "0.177 (inactive)"}, {"target": "SLC35B1 isoform 2 (UniProt P78383)", "log2 fold change": "-0.037 (inactive)"}, {"target": "STX7 (UniProt O15400)", "log2 fold change": "-0.071 (inactive)"}, {"target": "TARS2 (UniProt Q9BW92)", "log2 fold change": "-0.02 (inactive)"}, {"target": "SUPT5H (UniProt O00267)", "log2 fold change": "-0.005 (inactive)"}, {"target": "SMIM20 isoform 2 (UniProt Q8N5G0)", "log2 fold change": "0.093 (inactive)"}, {"target": "TANK (UniProt Q92844)", "log2 fold change": "0.03 (inactive)"}]}]}
